# Experimental data from PubChem BioAssay AID720706 (Broad Institute, 2013).
# Among all 350,000 compounds or so, about 5,500 (1.6%) were called active.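 The calls were made as follows: active = significant combined selectivity score with lowered wild-type GFP, culture density cut under 30%, mutant RFP and density less affected; inactive = any of these conditions unmet.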 Many of the other results were omitted from the sample, so actives are more common in it than they were.
# Experiment: reduced GFP signal of wild-type E. coli, primary screen, bacterial rRNA inhibitor project, GFP/RFP fluorescence, OD600, single point (AID 720706)
# Conditions: E. coli WT GFP vs humanized-ribosome RFP mutants, 24 h; GFP signal change (wild-type ribosome): stronger effect = lower value, DMSO median 0, no signal -100; OD600 change: measured here: OD600 growth, DMSO median 0, no signal -100; RFP signal change: measured here: RFP humanized mutant strains, DMSO median 0, no signal -100, concentration not given here
Structure (SMILES),GFP signal change (wild-type ribosome),OD600 change [%],RFP signal change [%]
C=CCOC(=O)N1CCC2CC1c1cc(-c3ccc(OC)cc3)ccc12 (stereo not drawn),3.93% (inactive),0.963,-4.99
Cc1nnc(SCc2ccc(C(=O)c3ccc(Cl)cc3)o2)n1-c1ccccc1,-32.1% (active),-22.7,3.57
COc1cccc(CC(=O)N2CCN(C(=O)C(=O)c3cccc(C(F)(F)F)c3)CC2)c1,-2.93% (inactive),-8.1,7.12
COc1ccc(CCNc2cc(N3CCN(C(=O)c4ccccc4OC)CC3)ccc2[N+](=O)[O-])cc1OC,2.05% (inactive),-0.295,6.64
C[C@H](O)C#Cc1ccc2c(c1)O[C@H](CN(C)Cc1cccnc1)[C@@H](C)CN([C@H](C)CO)S2(=O)=O,-1.81% (inactive),5.84,-2.32
CC(C)NC(=O)N(C)C[C@@H]1OCc2ccccc2-c2c(n(C)c3ccccc23)C(=O)N([C@@H](C)CO)C[C@H]1C,1.88% (inactive),-5.55,-8.97
COc1cccc(-c2cn(CC[C@H]3CC[C@H](NC(=O)CN(C)C)[C@H](CO)O3)nn2)c1,-0.8% (inactive),-2.58,-0.651
Cc1ccccc1NC(=S)NC(=O)Cc1ccc(Cl)cc1,-31.6% (active),-2.94,1.01
COc1ccc(CC2(CO)CCN(Cc3cnn(C)c3)CC2)cc1,25.9% (inactive),13,1.82
C[C@@H]1CN([C@H](C)CO)S(=O)(=O)c2ccc(C3=CCCC3)cc2O[C@H]1CN(C)Cc1ccccc1F,-1.53% (inactive),5.49,-3.33
Cc1cccc(Nc2nc(-c3ccccc3)cs2)n1,-36.3% (active),-28.1,-6.26
C[C@@H]1CN([C@H](C)CO)C(=O)c2cccc(NC(=O)Nc3ccc(F)cc3)c2O[C@@H]1CN(C)C(=O)Nc1ccc(C(F)(F)F)cc1,-3.92% (inactive),-1.07,-2.09
Cc1noc(C)c1S(=O)(=O)Nc1ccc2c(c1)C(=O)N([C@@H](C)CO)C[C@@H](C)[C@@H](CN(C)S(=O)(=O)c1ccccc1)OCCCC[C@H](C)O2,-1.55% (inactive),-7.72,-2
C[C@@H]1CN(C)C(=O)c2cccc(N(C)C)c2O[C@H]1CN(C)S(C)(=O)=O,0.02% (inactive),-2.43,-4.17
COc1ccccc1C(=O)Nc1ccc2c(c1)C(=O)N(C)C[C@@H](OC)[C@@H](C)CN(CC1CC1)[C@@H](C)CO2,-1.52% (inactive),-3.13,0.12
N#C[C@@H]1[C@H](c2ccc(-c3cccnc3)cc2)[C@H](CO)N1C(=O)C1CC1,1.69% (inactive),-1.23,1.92
CCNC(=O)[C@H]1[C@H](CO)[C@H]2Cn3c(cccc3=O)[C@H]2N1C(=O)C1CCCC1,4.25% (inactive),-2.66,-1.17
CN(C)CCOCCOc1ccc(Cl)c2ccccc12,-18.5% (active),-8.69,3.22
Cc1ccc(S(=O)(=O)Nc2ccc3c(c2)C(=O)N([C@@H](C)CO)C[C@H](C)[C@@H](CN(C)S(=O)(=O)c2ccc(C)cc2)O3)cc1,0.928% (inactive),0.52,1.47

Structure (SMILES),GFP signal change (wild-type ribosome),OD600 change [%],RFP signal change [%]
COc1ccc(NC(=O)CSc2nc(SC)ns2)c(OC)c1,-4.47% (inactive),-9.82,2.07
O=C(c1ccncc1)N1CC(=O)N2[C@H](C1)[C@@H](c1ccc(C#CCC3CCCC3)cc1)[C@@H]2CO,-32.1% (inactive),-56.8,7.12
CCn1c(C)c(C)c2cc(C(=O)N3CCN(c4cccc(C)c4C)CC3)ccc21,13.4% (inactive),-10.1,8.15
CSc1nc(-c2ccco2)nn1C(=O)c1ccccc1Cl,-25.9% (active),-15.3,0.841
C=CCNc1nc(Nc2ccc(Cl)cc2)nc(OC)n1,-33.3% (inactive),-34,-2.27
O=C(/C=C/c1ccc(Cl)cc1)N1CCN(c2ccccc2[N+](=O)[O-])CC1,-31% (inactive),-42.6,-26.6
CCN(CC)C(=O)C(=O)Nc1cccc(Br)c1,2.19% (inactive),1.55,-1.36
Cc1noc(C)c1S(=O)(=O)N(C)C[C@H]1OCCCC[C@H](C)Oc2ccc(NC(=O)c3ccccc3)cc2C(=O)N([C@@H](C)CO)C[C@H]1C,-1% (inactive),-0.308,2.4
Cc1ccc(-c2ccc([C@H]3[C@H](CO)N4C(=O)CN(S(=O)(=O)c5cccc(F)c5)C[C@@H]34)cc2)cc1,-2.35% (inactive),-0.94,0.984
O=C(/C=C/c1cn(-c2ccccc2)nc1-c1ccc2c(c1)OCCO2)NCCCN1CCOCC1,-59.2% (inactive),-80.4,-18.1
COc1ccccc1N1CCN(/N=C/c2ccc(O)cc2O)CC1,2.04% (inactive),0.96,-2.29
COc1cccc(CNC(=O)C2CCCN(c3ncnc4c3nc3n4CCCCC3)C2)c1 (stereo not drawn),-0.749% (inactive),3.87,-0.866
O=C(NCC[C@H]1CC[C@H](NC(=O)C2CC2)[C@@H](CO)O1)c1cc(Cl)cc(Cl)c1,-1.63% (inactive),-6.47,-0.371
CCCNC(=O)N1C[C@H](C)[C@@H](OC)CN(C)C(=O)c2ccc(NS(=O)(=O)CC(F)(F)F)cc2OC[C@@H]1C,-0.684% (inactive),1.48,-1.07
COc1ccc(NC(=O)N(C)C[C@@H]2OCCCC[C@@H](C)Oc3ccc(NS(=O)(=O)c4cn(C)cn4)cc3C(=O)N([C@@H](C)CO)C[C@H]2C)cc1,-1.24% (inactive),-4.49,0.792
COc1ccc(CCNC(=O)COC(=O)/C=C/c2cccs2)cc1OC,-13.7% (inactive),-0.226,6.24
COc1cccc(C(=O)NNC(=O)/C=C/c2ccccc2)c1,6.18% (inactive),10.2,3
C[C@@H]1CN([C@@H](C)CO)S(=O)(=O)c2ccc(C#Cc3cccnc3)cc2O[C@@H]1CN(C)C,11% (inactive),15.5,0.337
COc1ccc2c3c(n(C)c2c1)[C@@H](CO)N(C(=O)C1CC1)CC31CN(C(=O)C2CCOCC2)C1,-0.396% (inactive),5.66,-5.33
